# Tests used:
# Experiment in all cases: PBM; 200 nM protein, PBS
# Details in all cases: dsDNA, one strand shown
# VENTX = biological target: T1, VENTX (Homo sapiens, UniProt O95231 78-163, R121Q)
# T1 sequence: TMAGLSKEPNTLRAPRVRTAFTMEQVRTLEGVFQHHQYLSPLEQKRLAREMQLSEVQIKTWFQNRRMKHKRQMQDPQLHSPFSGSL
# HOXA4 [1] = biological target: HOXA4 (Homo sapiens, UniProt Q00056 201-287, W262R)
# HOXA7 [2] = biological target: HOXA7 (Homo sapiens, UniProt P31268 116-202)
# ALX4 [3] = biological target: ALX4 (Homo sapiens, UniProt Q9H161 200-286)
# Sequence of ALX4 (Homo sapiens, UniProt Q9H161 200-286) (Q9H161 200-286): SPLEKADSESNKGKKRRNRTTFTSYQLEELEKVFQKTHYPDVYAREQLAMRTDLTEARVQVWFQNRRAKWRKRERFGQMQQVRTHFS
# PRRX1 [4] = biological target: PRRX1 (Homo sapiens, UniProt P54821 80-166, F113S)
# Sequence of PRRX1 (Homo sapiens, UniProt P54821 80-166, F113S) (P54821 80-166 F113S): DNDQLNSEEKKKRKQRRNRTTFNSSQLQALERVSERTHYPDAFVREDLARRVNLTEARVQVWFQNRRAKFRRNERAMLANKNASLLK
# HOXB6 [5] = biological target: HOXB6 (Homo sapiens, UniProt P17509 132-218, K202E)
# Sequence of HOXB6 (Homo sapiens, UniProt P17509 132-218, K202E) (P17509 132-218 K202E): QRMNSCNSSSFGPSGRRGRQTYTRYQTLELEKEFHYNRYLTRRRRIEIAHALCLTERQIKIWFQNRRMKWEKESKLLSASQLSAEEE
# ALX4 [6] = biological target: ALX4 (Homo sapiens, UniProt Q9H161 200-286, Q225E)
# Sequence of ALX4 (Homo sapiens, UniProt Q9H161 200-286, Q225E) (Q9H161 200-286 Q225E): as the sequence (Q9H161 200-286) above, with Q26E counted along it
# HOXA2 = HOXA2 (Homo sapiens, UniProt O43364 129-215, R185T)
# Sequence of HOXA2 (O43364 129-215 R185T): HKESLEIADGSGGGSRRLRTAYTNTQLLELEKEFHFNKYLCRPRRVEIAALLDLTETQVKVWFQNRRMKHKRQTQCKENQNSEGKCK
# ALX1 [7] = biological target: ALX1 (Homo sapiens, UniProt Q15699 118-204, L144V)
# Sequence of ALX1 (Homo sapiens, UniProt Q15699 118-204, L144V) (Q15699 118-204 L144V): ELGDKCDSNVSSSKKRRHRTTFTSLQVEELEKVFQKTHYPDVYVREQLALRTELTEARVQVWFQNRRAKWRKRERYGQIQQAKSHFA
# ALX1 [8] = biological target: ALX1 (Homo sapiens, UniProt Q15699 118-204, L144R)
# Sequence of ALX1 (Homo sapiens, UniProt Q15699 118-204, L144R) (Q15699 118-204 L144R): as the sequence (Q15699 118-204 L144V) above, with V27R counted along it
# HOXA4 [9] = biological target: HOXA4 (Homo sapiens, UniProt Q00056 201-287)
# Sequence of HOXA4 (Homo sapiens, UniProt Q00056 201-287) (Q00056 201-287): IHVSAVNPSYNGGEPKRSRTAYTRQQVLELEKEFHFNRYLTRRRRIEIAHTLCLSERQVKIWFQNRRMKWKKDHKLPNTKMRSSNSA
# MSX2 = MSX2 (Homo sapiens, UniProt P35548 130-214)
# Sequence of MSX2 (P35548 130-214): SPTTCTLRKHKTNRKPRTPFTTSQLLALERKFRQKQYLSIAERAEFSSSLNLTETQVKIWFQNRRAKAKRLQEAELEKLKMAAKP
# VAX1 [10] = biological target: VAX1 (Homo sapiens, UniProt Q5SQQ9 86-172, T142I)
# Sequence of VAX1 (Homo sapiens, UniProt Q5SQQ9 86-172, T142I) (Q5SQQ9 86-172 T142I): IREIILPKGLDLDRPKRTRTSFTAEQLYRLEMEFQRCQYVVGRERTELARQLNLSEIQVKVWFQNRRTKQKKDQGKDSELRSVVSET
# HOXA7 [11] = biological target: HOXA7 (Homo sapiens, UniProt P31268 116-202, W177C)
# Sequence of HOXA7 (Homo sapiens, UniProt P31268 116-202, W177C) (P31268 116-202 W177C): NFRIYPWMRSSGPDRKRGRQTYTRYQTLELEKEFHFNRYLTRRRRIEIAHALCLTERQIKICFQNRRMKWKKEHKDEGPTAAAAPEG
# ALX1 [12] = biological target: ALX1 (Homo sapiens, UniProt Q15699 118-204)
# Sequence of ALX1 (Homo sapiens, UniProt Q15699 118-204) (Q15699 118-204): as the sequence (Q15699 118-204 L144V) above, with V27L counted along it
# HOXA4 [13] = biological target: HOXA4 (Homo sapiens, UniProt Q00056 201-287, W262F)
# Sequence of HOXA4 (Homo sapiens, UniProt Q00056 201-287, W262F) (Q00056 201-287 W262F): as the sequence (Q00056 201-287) above, with W62F counted along it
# PRRX1 [14] = biological target: PRRX1 (Homo sapiens, UniProt P54821 80-166)
# Sequence of PRRX1 (Homo sapiens, UniProt P54821 80-166) (P54821 80-166): as the sequence (P54821 80-166 F113S) above, with S34F counted along it
# VAX1 [15] = biological target: VAX1 (Homo sapiens, UniProt Q5SQQ9 86-172, K157R)
# Sequence of VAX1 (Homo sapiens, UniProt Q5SQQ9 86-172, K157R) (Q5SQQ9 86-172 K157R): as the sequence (Q5SQQ9 86-172 T142I) above, with I57T, K72R counted along it
# HOXB6 [16] = biological target: HOXB6 (Homo sapiens, UniProt P17509 132-218)
# Sequence of HOXB6 (Homo sapiens, UniProt P17509 132-218) (P17509 132-218): as the sequence (P17509 132-218 K202E) above, with E71K counted along it
# Sequence of HOXA7 (Homo sapiens, UniProt P31268 116-202) (P31268 116-202): as the sequence (P31268 116-202 W177C) above, with C62W counted along it
# Sequence of HOXA4 (Homo sapiens, UniProt Q00056 201-287, W262R) (Q00056 201-287 W262R): as the sequence (Q00056 201-287) above, with W62R counted along it
Sequence,binding signal (VENTX),binding signal (HOXA4 [1]),binding signal (HOXA7 [2]),binding signal (ALX4 [3]),binding signal (PRRX1 [4]),binding signal (HOXB6 [5]),binding signal (ALX4 [6]),binding signal (HOXA2),binding signal (ALX1 [7]),binding signal (ALX1 [8]),binding signal (HOXA4 [9]),binding signal (MSX2),binding signal (VAX1 [10]),binding signal (HOXA7 [11]),binding signal (ALX1 [12]),binding signal (HOXA4 [13]),binding signal (PRRX1 [14]),binding signal (VAX1 [15]),binding signal (HOXB6 [16])
CAATTAAG,"12 upbm affinity estimate (log intensity, higher = more binding, comparable within an allelic series)","10.6 upbm affinity estimate (log intensity, higher = more binding, comparable within an allelic series)","11.5 upbm affinity estimate (log intensity, higher = more binding, comparable within an allelic series)","13.9 upbm affinity estimate (log intensity, higher = more binding, comparable within an allelic series)","11.3 upbm affinity estimate (log intensity, higher = more binding, comparable within an allelic series)","9.95 upbm affinity estimate (log intensity, higher = more binding, comparable within an allelic series)","13.4 upbm affinity estimate (log intensity, higher = more binding, comparable within an allelic series)","12.9 upbm affinity estimate (log intensity, higher = more binding, comparable within an allelic series)","11.7 upbm affinity estimate (log intensity, higher = more binding, comparable within an allelic series)","11.4 upbm affinity estimate (log intensity, higher = more binding, comparable within an allelic series)","13.8 upbm affinity estimate (log intensity, higher = more binding, comparable within an allelic series)","13.9 upbm affinity estimate (log intensity, higher = more binding, comparable within an allelic series)","12.8 upbm affinity estimate (log intensity, higher = more binding, comparable within an allelic series)","8.83 upbm affinity estimate (log intensity, higher = more binding, comparable within an allelic series)","12.3 upbm affinity estimate (log intensity, higher = more binding, comparable within an allelic series)","11.7 upbm affinity estimate (log intensity, higher = more binding, comparable within an allelic series)","13.3 upbm affinity estimate (log intensity, higher = more binding, comparable within an allelic series)","12.5 upbm affinity estimate (log intensity, higher = more binding, comparable within an allelic series)","11.8 upbm affinity estimate (log intensity, higher = more binding, comparable within an allelic series)"
CCAGGTCC,"7.92 upbm affinity estimate (log intensity, higher = more binding, comparable within an allelic series)",,,,,,,"7.34 upbm affinity estimate (log intensity, higher = more binding, comparable within an allelic series)",,,,,,,,,,,
ACTAATTA,"12.8 upbm affinity estimate (log intensity, higher = more binding, comparable within an allelic series)","10.9 upbm affinity estimate (log intensity, higher = more binding, comparable within an allelic series)","12.1 upbm affinity estimate (log intensity, higher = more binding, comparable within an allelic series)","14.4 upbm affinity estimate (log intensity, higher = more binding, comparable within an allelic series)","12 upbm affinity estimate (log intensity, higher = more binding, comparable within an allelic series)","10.2 upbm affinity estimate (log intensity, higher = more binding, comparable within an allelic series)","14.3 upbm affinity estimate (log intensity, higher = more binding, comparable within an allelic series)","14 upbm affinity estimate (log intensity, higher = more binding, comparable within an allelic series)","12.4 upbm affinity estimate (log intensity, higher = more binding, comparable within an allelic series)","12 upbm affinity estimate (log intensity, higher = more binding, comparable within an allelic series)","14.2 upbm affinity estimate (log intensity, higher = more binding, comparable within an allelic series)","14.1 upbm affinity estimate (log intensity, higher = more binding, comparable within an allelic series)","14.1 upbm affinity estimate (log intensity, higher = more binding, comparable within an allelic series)","8.93 upbm affinity estimate (log intensity, higher = more binding, comparable within an allelic series)","13 upbm affinity estimate (log intensity, higher = more binding, comparable within an allelic series)","12.8 upbm affinity estimate (log intensity, higher = more binding, comparable within an allelic series)","13.7 upbm affinity estimate (log intensity, higher = more binding, comparable within an allelic series)","14.2 upbm affinity estimate (log intensity, higher = more binding, comparable within an allelic series)","12.4 upbm affinity estimate (log intensity, higher = more binding, comparable within an allelic series)"
TAATTAGA,"12.5 upbm affinity estimate (log intensity, higher = more binding, comparable within an allelic series)","10.8 upbm affinity estimate (log intensity, higher = more binding, comparable within an allelic series)","11.5 upbm affinity estimate (log intensity, higher = more binding, comparable within an allelic series)","14.5 upbm affinity estimate (log intensity, higher = more binding, comparable within an allelic series)","11.9 upbm affinity estimate (log intensity, higher = more binding, comparable within an allelic series)","10 upbm affinity estimate (log intensity, higher = more binding, comparable within an allelic series)","14.2 upbm affinity estimate (log intensity, higher = more binding, comparable within an allelic series)","13.9 upbm affinity estimate (log intensity, higher = more binding, comparable within an allelic series)","12.3 upbm affinity estimate (log intensity, higher = more binding, comparable within an allelic series)","12 upbm affinity estimate (log intensity, higher = more binding, comparable within an allelic series)","14.1 upbm affinity estimate (log intensity, higher = more binding, comparable within an allelic series)","14.1 upbm affinity estimate (log intensity, higher = more binding, comparable within an allelic series)","13.7 upbm affinity estimate (log intensity, higher = more binding, comparable within an allelic series)","8.87 upbm affinity estimate (log intensity, higher = more binding, comparable within an allelic series)","13 upbm affinity estimate (log intensity, higher = more binding, comparable within an allelic series)","12.1 upbm affinity estimate (log intensity, higher = more binding, comparable within an allelic series)","13.6 upbm affinity estimate (log intensity, higher = more binding, comparable within an allelic series)","13.9 upbm affinity estimate (log intensity, higher = more binding, comparable within an allelic series)","12 upbm affinity estimate (log intensity, higher = more binding, comparable within an allelic series)"
GTAATTGA,,"10.4 upbm affinity estimate (log intensity, higher = more binding, comparable within an allelic series)","11.2 upbm affinity estimate (log intensity, higher = more binding, comparable within an allelic series)","13.8 upbm affinity estimate (log intensity, higher = more binding, comparable within an allelic series)","11 upbm affinity estimate (log intensity, higher = more binding, comparable within an allelic series)",,"12.8 upbm affinity estimate (log intensity, higher = more binding, comparable within an allelic series)","12.5 upbm affinity estimate (log intensity, higher = more binding, comparable within an allelic series)","11.7 upbm affinity estimate (log intensity, higher = more binding, comparable within an allelic series)","11.2 upbm affinity estimate (log intensity, higher = more binding, comparable within an allelic series)","13.5 upbm affinity estimate (log intensity, higher = more binding, comparable within an allelic series)","13.7 upbm affinity estimate (log intensity, higher = more binding, comparable within an allelic series)","12.4 upbm affinity estimate (log intensity, higher = more binding, comparable within an allelic series)","8.88 upbm affinity estimate (log intensity, higher = more binding, comparable within an allelic series)","12.3 upbm affinity estimate (log intensity, higher = more binding, comparable within an allelic series)","11.2 upbm affinity estimate (log intensity, higher = more binding, comparable within an allelic series)","13.3 upbm affinity estimate (log intensity, higher = more binding, comparable within an allelic series)","12.6 upbm affinity estimate (log intensity, higher = more binding, comparable within an allelic series)",
